From PubChem
This is a sample that favours compounds with a hit; in the whole collection about 1.5% have one here.
STK33 kinase inh = human STK33 kinase inhibition; Q9BYT3; purified STK33, MBP phosphorylation, ADP-Glo luminescence; inhibition, % at 10 µM; actives 0.073% (n = 320,000); AID 2661;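 active means inhibition at or above 25%, using the most active replicate where run in duplicate; inactive means inhibition below 25%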
PP1 counter = counter-screen for PP5 inhibitors: inhibitors of human PP1-alpha | P62136 | purified PP1alpha, OMFP fluorescence | inhibition, % at 6.7 µM | actives 0.9% (n = 320,000) | AID 2235;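 active means inhibition above the mean inhibition of all tested compounds plus 3 SD, computed separately for each screening campaign, cut at about 15% in these data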
Dyrk1A ADPGlo = inhibitors of rat Dyrk1A kinase; Q63470; ADP-Glo luminescence, NFATc1 peptide; inhibition, % at 12.5 µM; actives 0.43% (n = 310,000); in the data active means inhibition above about 50%
HIF activator = HIF pathway transcriptional activation; actives 0.32% (n = 300,000); activation, % at 7.5 µM (by protocol); U2OS HRE-luciferase reporter, luminescence; normalized: DMSO 0%, desferrioxamine 100%; AID 1910;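 active means mean activation of at least 10% of the iron chelator positive control signal, with at least half of replicates also reaching 10%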
PP5 primary = PP5 (human) phosphatase inhibition; purified PP5c, OMFP substrate fluorescence; inhibition, % at 6.7 µM; actives 0.18% (n = 320,000); AID 1987;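 active means inhibition above the campaign's mean inhibition across all tested compounds plus 3 SD, cut at about 9.5% in these data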
Target sequence (P53041 whole entry, looked up): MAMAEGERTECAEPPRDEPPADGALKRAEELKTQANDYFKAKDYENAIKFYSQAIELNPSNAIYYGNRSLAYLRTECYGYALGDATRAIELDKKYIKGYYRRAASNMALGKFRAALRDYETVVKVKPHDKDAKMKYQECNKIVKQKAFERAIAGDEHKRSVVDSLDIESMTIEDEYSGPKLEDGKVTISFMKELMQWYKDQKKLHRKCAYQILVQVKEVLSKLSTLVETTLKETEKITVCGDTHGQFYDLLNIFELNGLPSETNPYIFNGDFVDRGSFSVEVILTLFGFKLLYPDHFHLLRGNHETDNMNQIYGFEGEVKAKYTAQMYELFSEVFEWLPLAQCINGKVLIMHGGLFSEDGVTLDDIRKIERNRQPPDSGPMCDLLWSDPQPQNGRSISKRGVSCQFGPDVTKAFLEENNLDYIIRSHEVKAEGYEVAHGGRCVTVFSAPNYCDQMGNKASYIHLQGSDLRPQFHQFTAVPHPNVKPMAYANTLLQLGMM
A number is an active result; 0 = inactive; - = no result given; ! = not confirmed by another sample.

SMILES	STK33 kinase inh	PP1 counter	Dyrk1A ADPGlo	HIF activator	PP5 primary
CCOc1cccc2c1OC(c1cc(OC)c(OC)c(OC)c1)N1N=C(c3ccc(C)o3)CC21 (stereo not drawn)	0	0	0	0	0
O=C1CCCN1CC(O)CS(=O)(=O)Cc1ccc(Cl)cc1 (stereo not drawn)	0	0	-	0	0
CCCc1[nH]n(-c2nc3ccccc3s2)c(=O)c1C=NCCCN(CC)CC	0	16	0	0	0
O=C1NN(c2ccc(F)c(Cl)c2)C(=O)/C1=C\c1cccc(OC(=O)c2cccs2)c1	0	15	0	0	0
O=C(N/N=C/c1cc(O)ccc1Br)c1cccnc1	0	0	0	14	0
CCCN(CCC)S(=O)(=O)c1ccc(C(=O)Nc2nnc(COC)o2)cc1	0	0	0	0	0
Cc1cccc(NC(=O)Cn2c(=O)n(Cc3ccco3)c(=N)c3c4c(sc32)COC(C)(C)C4)c1	-	0	0	0	0
Cc1ccc(C(=O)Nc2ccc(C(=O)N/N=C/c3ccncc3)cc2)cc1	0	16	-	0	0
O=C(Nc1nc(-c2ccccn2)cs1)c1ccccc1-n1cnnn1	0	0	0	52	0
COc1ccccc1CNC(=O)CSC(=S)N1CCCC1	0	0	0	0	0
Cc1[nH]c(=O)nc(SCc2cccc(Cl)c2)c1C#N	0	0	0	0	0
O=C(Nc1ccc(CN2CCS(=O)(=O)CC2)cc1)c1ccc(Cl)cc1	0	0	0	0	0
Cc1ccc(C(CC(=O)O)C2CCOC(C)(C)C2)cc1 (stereo not drawn)	0	0	0	42	0
O=c1cc(-c2ccccc2)[nH]n1-c1nc2ccccc2[nH]1	0	17	0	0	0
C/C(=N\NC(=O)CN1CCCCC1)c1ccccc1O	0	0	0	13	0
COc1cc(/C=N/N=C2/C(=O)Nc3ccccc32)ccc1O	38	0	0	0	0
COc1ccc(N/C=C\C(=O)c2ccc3c(c2)OCO3)cc1	0	0	0	13	0
CCOc1ccc(CCNC(=O)COC(=O)Cn2nc(C)c([N+](=O)[O-])c2C)cc1OCC	-	0	0	13	0
O=C(COc1ccccc1)Nc1nnc(-c2ccc(Cl)s2)o1	0	19	0	0	0
O=C(O)c1cn(Cc2ccccc2)c2ccc(Cl)cc2c1=O	0	17	0	0	0
O=c1sc2ccccc2c(N2CCCC2)c1[N+](=O)[O-]	0	0	0	0	0
CC(C)c1ccc2c(c1)C1(NN=C(c3ccccc3)S1)C(=O)N2 (stereo not drawn)	0	16	0	0	0
O=C(N/N=C/c1c(O)ccc2ccccc12)c1ccc(Br)o1	0	0	0	59	0
COc1ccc(C2=NN(C(=O)COC(=O)c3ccc(NC(=O)CC#N)cc3)C(c3ccco3)C2)cc1 (stereo not drawn)	0	16	-	-	0
COc1ccc(CNC(=O)CSc2nccn(-c3ccc(F)c(F)c3)c2=O)cc1	-	0	0	0	0
SMILES	STK33 kinase inh	PP1 counter	Dyrk1A ADPGlo	HIF activator	PP5 primary
CCc1cc(C(=O)Nc2nc(-c3ccccn3)cs2)sc1C	0	16	-	-	0
O=C(COc1ccccc1)Nc1nnc(-c2ccccc2)o1	0	15	0	0	0
C=CCNC(=O)/C(=C/c1cn(-c2ccccc2)nc1-c1cccc([N+](=O)[O-])c1)NC(=O)c1ccccc1	0	0	0	230	0
CCOc1ccccc1NC(=O)C1C2C=CC(C2)C1C(=O)O (stereo not drawn)	0	0	0	0	0
O=C(N/C(=C/c1ccccc1F)C(=O)N1CCCCC1)c1ccccc1	0	0	0	0	0
CCOC(=O)C1=C(C)N(CC(C)C)C(=O)C1	0	0	0	0	0
CS(=O)(=O)n1nc(-c2ccc(Cl)cc2)nc1N	0	0	0	0	0
Cc1nn(-c2ccccn2)c2nc(-c3cccs3)cc(C(=O)NCc3ccco3)c12	0	17	0	0	0
O=C(NNC(=S)Nc1ccc(F)cc1)C1[C@H]2CCCC[C@@H]12 (stereo partly drawn)	0	0	-	0	0
N#Cc1cccc(NCC(=O)Nc2cccc(S(=O)(=O)N3CCCCC3)c2)c1	0	0	-	-	0
Cc1c(NC(=O)CN2C(=O)NC(C)(c3ccc(Cl)cc3)C2=O)c(=O)n(-c2ccccc2)n1C (stereo not drawn)	0	0	0	0	0
COC(=O)c1ccccc1NC(=O)N1CCN(C/C=C/c2ccccc2)CC1	32	0	0	0	0
Cc1cc(C)c2c(N)c3ccccc3nc2n1	0	0	0	20	0
COc1ccc(N2CCN(c3ccc(N4C(=O)CC(C)C4=O)cc3[N+](=O)[O-])CC2)cc1 (stereo not drawn)	0	0	0	66	0
O=C(Nc1ccccc1)Nc1cccc2nsnc12	0	0	0	11	0
CC(C)(C)N1C(=O)Cc2c1nc(N)c1c(N)nc(N3CCCCC3CO)c(C#N)c21 (stereo not drawn)	0	0	0	0	15
CCCCCCCC[n+]1cccc(C(=O)N(CC)CC)c1	0	0	0	0	0
O=C(NC1CCN(Cc2ccccc2)CC1)c1cccc(Br)c1	0	0	0	0	0
CC(C)C[C@H](NC(=O)c1[nH]cnc1C(=O)N[C@@H](Cc1ccccc1)C(=O)OC(C)(C)C)C(=O)OC(C)(C)C	0	0	0	0	0
Cc1cccc(NC(=O)c2nc[nH]c2C(=O)NCCCCCNC(=O)OC(C)(C)C)c1	0	0	0	-	0
COC(=O)c1sc(N2C(=O)C(O)=C(C(=O)c3ccc(C)o3)C2c2ccc(F)cc2)nc1C (stereo not drawn)	0	17	0	0	0
CC(C)Cc1ccc(C(C)NC(=O)Cc2ccc(S(=O)(=O)N3CCOCC3)s2)cc1 (stereo not drawn)	0	0	0	0	0
COc1ccccc1CC(NC(C)=O)C(=O)NC1CCN(C(=O)c2ccc([N+](=O)[O-])cc2)CC1 (stereo not drawn)	0	0	0	0	0
CCCCc1ccc(NC(=O)CSCc2cc(=O)[nH][nH]2)cc1	0	16	0	0	0
Cc1cc(Nc2ccccc2)cc(=O)n1C	0	0	0	41	0
SMILES	STK33 kinase inh	PP1 counter	Dyrk1A ADPGlo	HIF activator	PP5 primary
COCCNC(=O)c1sc2nc(-c3ccccc3)cn2c1C	0	0	0	71	0
COc1ccc(Cn2cc(C(=O)O)c(=O)c3ccccc32)cc1	0	0	0	0	0
O=C(Nc1ccc(S(=O)(=O)Nc2cnc3ccccc3n2)cc1)c1ccc([N+](=O)[O-])cc1Cl	0	0	0	0	0
COC(=O)C(Cc1ccccc1)NS(=O)(=O)c1ccc(F)cc1Br (stereo not drawn)	0	0	0	0	0
CCOC(=O)C(=O)Nc1cc(C(=O)OC)cc(C(=O)OC)c1	0	0	0	0	0
Cc1ccc(NC(=S)N/C(=N/S(=O)(=O)c2ccccc2)c2ccccc2)cc1	0	0	0	10	0
O=C(N/N=C/c1c(O)ccc2ccccc12)c1cccnc1	0	0	0	83	0
CCOc1cc(/C=N/NC(=O)CNc2ccc(C)cc2)ccc1OC(=O)c1ccccc1	0	15	-	0	0
